For 40 targets, log2 fold change results are on record in the supplement of paper PMC12819154, “High-throughput peptide-centric local stability assay extends protein–ligand identification to membrane proteins, tissues and bacteria” (Nature Structural & Molecular Biology, 2025).
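Note: lysate desalted by size exclusion to strip endogenous ATP, peptide intensities built from DIA-NN precursor signals, and peptides missing any value discarded before comparison.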

Chain of UniProt P76419 (P76419 whole entry): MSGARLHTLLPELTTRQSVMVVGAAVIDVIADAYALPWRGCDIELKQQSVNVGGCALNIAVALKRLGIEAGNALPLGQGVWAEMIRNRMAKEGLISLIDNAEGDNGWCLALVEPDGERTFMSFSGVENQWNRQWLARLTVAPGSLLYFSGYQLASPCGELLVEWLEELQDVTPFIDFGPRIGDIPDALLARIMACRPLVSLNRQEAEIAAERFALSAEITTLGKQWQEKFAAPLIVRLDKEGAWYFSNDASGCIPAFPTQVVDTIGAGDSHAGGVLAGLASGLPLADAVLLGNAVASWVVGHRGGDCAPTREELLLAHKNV
Chain of UniProt P37636 (P37636 whole entry): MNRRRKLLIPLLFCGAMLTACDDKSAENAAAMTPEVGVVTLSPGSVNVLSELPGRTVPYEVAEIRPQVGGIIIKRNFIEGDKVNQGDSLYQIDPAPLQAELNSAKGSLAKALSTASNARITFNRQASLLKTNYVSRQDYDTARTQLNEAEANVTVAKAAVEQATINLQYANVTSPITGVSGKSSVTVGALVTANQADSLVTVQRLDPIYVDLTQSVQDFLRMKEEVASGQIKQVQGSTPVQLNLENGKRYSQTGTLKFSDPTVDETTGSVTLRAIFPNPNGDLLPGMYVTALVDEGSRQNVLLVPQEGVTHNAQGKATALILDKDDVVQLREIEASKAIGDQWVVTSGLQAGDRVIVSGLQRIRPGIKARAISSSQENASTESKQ
Chain of UniProt P39343 (P39343 whole entry): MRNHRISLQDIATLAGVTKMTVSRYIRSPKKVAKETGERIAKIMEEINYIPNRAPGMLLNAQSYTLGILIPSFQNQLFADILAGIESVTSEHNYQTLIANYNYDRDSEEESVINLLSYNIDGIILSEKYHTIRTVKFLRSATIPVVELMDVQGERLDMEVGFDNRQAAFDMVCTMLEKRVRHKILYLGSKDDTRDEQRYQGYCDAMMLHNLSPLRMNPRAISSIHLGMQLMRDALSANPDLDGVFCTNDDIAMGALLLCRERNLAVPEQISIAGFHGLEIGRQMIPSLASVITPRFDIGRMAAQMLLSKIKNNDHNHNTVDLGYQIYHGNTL
Chain of UniProt P32703 (P32703 whole entry): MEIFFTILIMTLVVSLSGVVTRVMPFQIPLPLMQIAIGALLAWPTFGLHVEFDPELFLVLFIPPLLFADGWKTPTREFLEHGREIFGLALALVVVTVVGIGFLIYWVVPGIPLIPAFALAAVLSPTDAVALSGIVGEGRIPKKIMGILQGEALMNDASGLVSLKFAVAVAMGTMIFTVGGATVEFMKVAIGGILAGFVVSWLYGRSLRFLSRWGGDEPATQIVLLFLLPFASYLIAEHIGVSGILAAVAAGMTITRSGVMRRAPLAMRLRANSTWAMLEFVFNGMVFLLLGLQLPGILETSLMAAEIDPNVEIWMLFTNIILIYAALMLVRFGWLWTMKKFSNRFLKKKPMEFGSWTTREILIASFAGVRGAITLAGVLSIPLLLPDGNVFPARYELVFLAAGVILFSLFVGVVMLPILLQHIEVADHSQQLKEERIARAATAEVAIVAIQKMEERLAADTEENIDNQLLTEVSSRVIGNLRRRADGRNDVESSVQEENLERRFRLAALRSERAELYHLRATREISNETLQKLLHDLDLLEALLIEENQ
Chain of UniProt P09147 (P09147 whole entry): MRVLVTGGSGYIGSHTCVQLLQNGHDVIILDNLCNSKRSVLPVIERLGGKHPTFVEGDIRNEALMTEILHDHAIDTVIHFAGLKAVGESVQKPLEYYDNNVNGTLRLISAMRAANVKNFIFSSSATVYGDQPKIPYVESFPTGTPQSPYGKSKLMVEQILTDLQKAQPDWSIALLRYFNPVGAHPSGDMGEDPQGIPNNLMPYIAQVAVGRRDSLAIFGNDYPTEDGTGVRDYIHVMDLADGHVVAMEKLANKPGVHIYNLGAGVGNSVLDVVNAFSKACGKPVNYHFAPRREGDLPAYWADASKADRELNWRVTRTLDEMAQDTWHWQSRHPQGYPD
Chain of UniProt P0ACN7 (P0ACN7 whole entry): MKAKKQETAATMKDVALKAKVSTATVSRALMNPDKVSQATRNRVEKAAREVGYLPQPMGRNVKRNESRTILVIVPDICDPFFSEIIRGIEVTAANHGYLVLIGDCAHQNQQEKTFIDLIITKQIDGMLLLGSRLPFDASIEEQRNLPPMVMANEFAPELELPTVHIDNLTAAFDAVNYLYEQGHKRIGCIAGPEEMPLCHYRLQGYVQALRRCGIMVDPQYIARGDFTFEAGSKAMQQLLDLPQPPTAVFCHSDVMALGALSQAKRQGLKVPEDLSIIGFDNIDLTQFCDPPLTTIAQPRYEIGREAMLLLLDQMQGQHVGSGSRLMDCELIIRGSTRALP
Chain of UniProt P04425 (P04425 whole entry): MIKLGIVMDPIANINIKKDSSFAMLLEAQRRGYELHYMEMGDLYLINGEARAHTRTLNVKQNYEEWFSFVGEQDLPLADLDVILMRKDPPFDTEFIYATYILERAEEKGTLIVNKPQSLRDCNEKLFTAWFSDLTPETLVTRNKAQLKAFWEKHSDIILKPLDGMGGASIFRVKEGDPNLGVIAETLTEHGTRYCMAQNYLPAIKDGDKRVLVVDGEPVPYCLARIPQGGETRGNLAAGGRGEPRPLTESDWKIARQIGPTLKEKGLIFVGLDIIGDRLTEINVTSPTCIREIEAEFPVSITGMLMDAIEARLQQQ
Chain of UniProt P25748 (P25748 whole entry): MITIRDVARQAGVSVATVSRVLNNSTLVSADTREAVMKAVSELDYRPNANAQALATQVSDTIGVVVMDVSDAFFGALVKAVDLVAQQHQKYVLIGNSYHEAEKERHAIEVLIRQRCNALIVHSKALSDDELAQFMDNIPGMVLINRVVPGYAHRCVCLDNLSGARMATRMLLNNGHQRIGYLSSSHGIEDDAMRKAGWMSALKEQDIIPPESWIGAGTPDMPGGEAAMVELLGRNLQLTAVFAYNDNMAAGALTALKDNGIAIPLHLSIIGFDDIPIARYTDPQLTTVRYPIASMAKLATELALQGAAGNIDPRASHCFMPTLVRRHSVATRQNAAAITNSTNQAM
Chain of UniProt P21507 (P21507 whole entry): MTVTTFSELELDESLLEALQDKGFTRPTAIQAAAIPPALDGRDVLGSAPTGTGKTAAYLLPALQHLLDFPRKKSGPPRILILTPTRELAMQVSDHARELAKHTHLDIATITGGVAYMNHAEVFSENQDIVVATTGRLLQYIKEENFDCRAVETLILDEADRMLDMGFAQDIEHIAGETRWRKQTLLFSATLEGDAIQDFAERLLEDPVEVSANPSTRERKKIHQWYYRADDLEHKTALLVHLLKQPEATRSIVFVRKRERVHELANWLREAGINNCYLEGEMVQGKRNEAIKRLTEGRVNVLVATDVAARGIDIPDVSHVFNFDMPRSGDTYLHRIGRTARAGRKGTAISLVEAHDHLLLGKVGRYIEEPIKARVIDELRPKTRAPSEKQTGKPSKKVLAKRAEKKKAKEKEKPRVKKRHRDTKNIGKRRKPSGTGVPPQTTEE
Chain of UniProt P77804 (P77804 whole entry): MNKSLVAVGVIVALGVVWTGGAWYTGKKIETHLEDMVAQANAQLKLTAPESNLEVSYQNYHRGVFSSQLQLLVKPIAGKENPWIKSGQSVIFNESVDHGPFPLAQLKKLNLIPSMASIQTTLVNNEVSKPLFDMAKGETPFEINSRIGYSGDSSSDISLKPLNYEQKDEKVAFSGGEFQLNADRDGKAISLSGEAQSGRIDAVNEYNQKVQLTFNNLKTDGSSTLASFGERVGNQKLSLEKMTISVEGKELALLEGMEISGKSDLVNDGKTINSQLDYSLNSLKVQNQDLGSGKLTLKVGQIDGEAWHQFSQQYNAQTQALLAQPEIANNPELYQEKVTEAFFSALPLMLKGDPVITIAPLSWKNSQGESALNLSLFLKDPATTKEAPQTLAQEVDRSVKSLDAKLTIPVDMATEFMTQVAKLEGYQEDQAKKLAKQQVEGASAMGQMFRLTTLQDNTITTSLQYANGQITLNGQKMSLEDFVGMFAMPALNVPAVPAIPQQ
Chain of UniProt P51024 (P51024 whole entry): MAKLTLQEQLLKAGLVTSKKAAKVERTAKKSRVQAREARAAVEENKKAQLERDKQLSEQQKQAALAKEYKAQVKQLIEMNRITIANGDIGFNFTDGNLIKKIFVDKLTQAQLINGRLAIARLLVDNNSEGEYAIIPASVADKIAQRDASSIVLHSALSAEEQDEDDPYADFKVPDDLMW
Chain of UniProt P21170 (P21170 whole entry): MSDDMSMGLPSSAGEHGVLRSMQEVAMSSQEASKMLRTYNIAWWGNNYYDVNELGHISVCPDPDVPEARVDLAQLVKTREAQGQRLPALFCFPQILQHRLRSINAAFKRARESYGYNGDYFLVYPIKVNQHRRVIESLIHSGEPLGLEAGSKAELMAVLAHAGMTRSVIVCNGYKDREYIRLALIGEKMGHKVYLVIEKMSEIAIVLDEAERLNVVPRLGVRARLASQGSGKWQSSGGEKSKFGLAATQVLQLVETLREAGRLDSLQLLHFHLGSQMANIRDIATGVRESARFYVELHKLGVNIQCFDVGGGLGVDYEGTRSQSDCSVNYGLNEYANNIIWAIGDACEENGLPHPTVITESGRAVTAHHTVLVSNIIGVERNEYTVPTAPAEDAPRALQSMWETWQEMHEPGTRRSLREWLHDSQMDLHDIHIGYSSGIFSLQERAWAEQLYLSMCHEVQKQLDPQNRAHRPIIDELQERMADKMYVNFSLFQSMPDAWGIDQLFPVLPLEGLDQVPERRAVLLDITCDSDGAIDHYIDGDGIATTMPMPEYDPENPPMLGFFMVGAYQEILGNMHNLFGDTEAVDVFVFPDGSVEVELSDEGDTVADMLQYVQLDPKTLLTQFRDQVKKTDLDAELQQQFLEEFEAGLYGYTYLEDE
Chain of UniProt P77754 (P77754 whole entry): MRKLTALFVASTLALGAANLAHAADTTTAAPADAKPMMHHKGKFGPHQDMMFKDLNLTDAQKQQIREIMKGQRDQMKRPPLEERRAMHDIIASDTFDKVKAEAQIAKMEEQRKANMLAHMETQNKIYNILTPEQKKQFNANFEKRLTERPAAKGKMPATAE

Compound in this test: Nc1ncnc2c1ncn2[C@@H]1O[C@H](COP(=O)(O)OP(=O)(O)OP(=O)(O)O)[C@@H](O)[C@H]1O [adenosine 5'-triphosphate]
The test is described as follows: log2 fold change of tryptic peptide abundance, ligand vs vehicle (limited proteolysis) (log2 ratio); higher = more trypsin-susceptible (destabilized). The following applies: ligand concentration: 5 mM; sample: E. coli desalted lysate; replicate design: treated before aliquoting. How it is done:
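HT-PELSA: desalted E. coli K-12 BW25113 lysate (with 12 mM MgCl2) incubated with 5 mM ATP (pH 7) or water for 30 min at 25 C, then a 4 min trypsin pulse at 22 C. Peptides were quantified by DIA-MS (4 replicates). Value is the peptide log2 fold change (treated/control); negative = stabilized. Scale: negative = ligand-stabilized region.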
For the target “UniProt P32703 (peptide sequence: AATAEVAIVAIQK, peptide start residue: 440)”, the log2 fold change is 1.52.

With “UniProt P0ACN7 (peptide sequence: LMDCELIIR, peptide start residue: 326)”, the log2 fold change was 1.5.

As for “UniProt P20966 (peptide sequence: FAGKPMYR, peptide start residue: 175)”, the log2 fold change worked out at 1.06.

As to “UniProt P76177 (peptide sequence: KRIVQSPDVIPADSEAGR, peptide start residue: 179)”, the log2 fold change came out at 2.16.

For “UniProt P76097 (peptide sequence: FGEIEQR, peptide start residue: 288)”, the log2 fold change turned out to be 0.885.

Take “UniProt P30750 (peptide sequence: TVFGNVALPLELDNTPKDEVKR, peptide start residue: 98)”: the log2 fold change came to 0.668.

With “UniProt P21507 (peptide sequence: DVLGSAPTGTGK, peptide start residue: 43)”, the log2 fold change was -3.34.

As to “UniProt P04425 (peptide sequence: GTLIVNKPQSLR, peptide start residue: 109)”, the log2 fold change was -1.9.

As to “UniProt P29013 (peptide sequence: SREEYLQSQVNMLWR, peptide start residue: 204)”, the log2 fold change is -0.636.

Turning to “UniProt P21513 (peptide sequence: DNESLSLSILR, peptide start residue: 415)”, the log2 fold change came out at 0.633.

With “UniProt P23857 (peptide sequence: ERIATAVPDKNDTVK, peptide start residue: 50)”, the log2 fold change amounted to 0.323.

As to “UniProt P29018 (peptide sequence: HLSWVGQNPQLPAATLR, peptide start residue: 424)”, the log2 fold change was -0.418.

“UniProt P39343 (peptide sequence: IKNNDHNHNTVDLGYQIYHGNTL, peptide start residue: 310)”: the log2 fold change is -0.756.

Consider “UniProt P37647 (peptide sequence: LTGGSAEDAAK, peptide start residue: 275)”, for which the log2 fold change was -1.34.

“UniProt P09030 (peptide sequence: CSFLPEER, peptide start residue: 177)”: the log2 fold change is -1.54.

For the target “UniProt P07001 (peptide sequence: FFTGQITAAGK, peptide start residue: 152)”, the log2 fold change was -0.651.

In the case of “UniProt P37626 (peptide sequence: TVETSDER, peptide start residue: 297)”, the log2 fold change was found to be 0.336.

For “UniProt P77754 (peptide sequence: DLNLTDAQK, peptide start residue: 54)”, the log2 fold change is -0.35.

In the case of “UniProt P25524 (peptide sequence: EYGVESLHK, peptide start residue: 192)”, the log2 fold change was -0.706.

As for “UniProt P76419 (peptide sequence: GGDCAPTREELLLAHK, peptide start residue: 304)”, the log2 fold change is -1.82.

With “UniProt P21170 (peptide sequence: TLLTQFR, peptide start residue: 619)”, the log2 fold change came to 0.611.

On to “UniProt P51024 (peptide sequence: QLIEMNR, peptide start residue: 75)”, for which the log2 fold change is -0.359.

As for “UniProt P09147 (peptide sequence: REGDLPAYWADASKADR, peptide start residue: 292)”, the log2 fold change was determined as 0.627.

In the case of “UniProt P37903 (peptide sequence: VHVHVEEGSPKDR, peptide start residue: 86)”, the log2 fold change was -1.8.

Take “UniProt P17117 (peptide sequence: ESRPFILDYLHK, peptide start residue: 223)”: the log2 fold change was 1.13.

On to “UniProt P37765 (peptide sequence: EIESIIEAGRVSVDGK, peptide start residue: 19)”, for which the log2 fold change was 0.997.

In the case of “UniProt P06989 (peptide sequence: KSADPETSYTAK, peptide start residue: 126)”, the log2 fold change is -0.912.

Take “UniProt Q46906 (peptide sequence: AEGFFCIHR, peptide start residue: 99)”: the log2 fold change is -0.839.

In the case of “UniProt P25748 (peptide sequence: IGYLSSSHGIEDDAMRK, peptide start residue: 179)”, the log2 fold change was determined as 0.977.

Consider “UniProt P75767 (peptide sequence: VLSSLSSLGSR, peptide start residue: 24)”, for which the log2 fold change was -1.19.

Regarding “UniProt P75874 (peptide sequence: YLLDQGYHVIPVSPK, peptide start residue: 35)”, the log2 fold change came out at 0.437.

As for “UniProt P24200 (peptide sequence: TLSQPEGSR, peptide start residue: 169)”, the log2 fold change is -0.499.

Regarding “UniProt P37636 (peptide sequence: QDYDTAR, peptide start residue: 137)”, the log2 fold change is 0.264.

With “UniProt P77306 (peptide sequence: TLSPEDLR, peptide start residue: 123)”, the log2 fold change is 0.57.

Consider “UniProt P77804 (peptide sequence: LEGYQEDQAKK, peptide start residue: 423)”, for which the log2 fold change was 0.387.

Regarding “UniProt P0A9K7 (peptide sequence: HVGGDELDKLLAGK, peptide start residue: 224)”, the log2 fold change is -0.493.

With “UniProt P77721 (peptide sequence: VVSTGGELNK, peptide start residue: 138)”, the log2 fold change is -0.442.

Regarding “UniProt P37745 (peptide sequence: WVGVLLSADNK, peptide start residue: 98)”, the log2 fold change was -0.542.

For the target “UniProt P39829 (peptide sequence: SANPSPGNKK, peptide start residue: 364)”, the log2 fold change is -0.412.

Consider “UniProt P75824 (peptide sequence: AGVCGCCK, peptide start residue: 275)”, for which the log2 fold change is 0.616.
